Laboratory results reported in PubChem BioAssay (EPA / NIEHS).
Results filed as inconclusive are left out. Active and inactive are the calls of the source. How the source made its calls: active means hit-call score of the fitted dose curve at least 0.9, where 1 is the maximum; inconclusive means response in the unintended direction; inactive means score below 0.9.

Tested on: not listed separately
Experiment: ACEA_AR_agonist_AUC_viability: ACEA Biosciences xCELLigence Real-Time Cell Analysis on Androgen Receptor Agonism for Viability (AID 2283775);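 on AC50: viability read 80 hours after compound addition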
How it was run: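 Viability endpoint from xCELLigence impedance in 22Rv1 prostate cells at 80 h. Eight-point series, 100 uM maximum final.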

SMILES | outcome | AC50
O=C1CCCCC1 | inactive | –
CCC(C)N(C)C(=O)c1cc2ccccc2c(-c2ccccc2Cl)n1 (stereo not given) | – | 45.7 µM (active)
NCCOCCOCCN | inactive | –
CC1(C)C(=O)NC(=O)N1CO | inactive | –
CCCCCCCCCCCCCCCCO | inactive | –
Cc1cn([C@H]2C=C[C@@H](CO)O2)c(=O)[nH]c1=O | inactive | –
COc1ccc(OC(F)(F)F)cc1CN[C@H]1CCCN[C@H]1c1ccccc1 | – | 65.5 µM (active)
CC(=O)S[C@H](C(=O)N[C@H]1Cc2ccccc2[C@H]2CCC[C@@H](C(=O)O)N2C1=O)C(C)C | inactive | –
O=C(N[C@@H](c1ccccc1)[C@@H]1CCCCN1)c1cccc(C(F)(F)F)c1Cl | – | 55.8 µM (active)
COc1ccc(C(=O)Nc2nc3ccccc3c(NCc3ccccc3)c2C#N)cc1 | – | 24 µM (active)
CN(C)CCCN1c2ccccc2Sc2ccc(Cl)cc21 | – | 22.2 µM (active)
CCCCCCC(C=O)=Cc1ccccc1 | – | 76.7 µM (active)
N[C@@H](Cc1c[nH]c2ccccc12)C(=O)O | inactive | –
O=C(O)CC(O)(CC(=O)O)C(=O)O | inactive | –
CCCCCCCCCC[N+](C)(C)[O-] | inactive | –

Tested on: not listed separately
Experiment: ACEA_AR_antagonist_AUC_viability: ACEA Biosciences xCELLigence Real-Time Cell Analysis on Androgen Receptor Antagonism for Viability (AID 2283776);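 further: area under impedance growth curve at 80 h after dosing as viability; hits lower the growth signal relative to DMSO meaning cytotoxicity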
How it was run: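 22Rv1 human prostate cancer cells were seeded on electrode plates, monitored overnight, then exposed to eight 1:4 dilutions from 100 uM final. Impedance-based growth kinetics at 80 h gave an AUC viability endpoint normalized to DMSO.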

SMILES | outcome | AC50
Cn1cnc2c1c(=O)[nH]c(=O)n2C | inactive | –
O=C1CCCCC1 | inactive | –
CCC(C)N(C)C(=O)c1cc2ccccc2c(-c2ccccc2Cl)n1 (stereo not given) | – | 40.9 µM (active)
NCCOCCOCCN | inactive | –
c1ccc2occc2c1 | inactive | –
CC1(C)C(=O)NC(=O)N1CO | inactive | –
COC(=O)CCCC(=O)OC | inactive | –
CCCCCCCCCCCCCCCCO | inactive | –
Cc1cn([C@H]2C=C[C@@H](CO)O2)c(=O)[nH]c1=O | – | 19.7 µM (active)
COc1ccc(OC(F)(F)F)cc1CN[C@H]1CCCN[C@H]1c1ccccc1 | – | 67 µM (active)
CC(=O)S[C@H](C(=O)N[C@H]1Cc2ccccc2[C@H]2CCC[C@@H](C(=O)O)N2C1=O)C(C)C | inactive | –
O=C(N[C@@H](c1ccccc1)[C@@H]1CCCCN1)c1cccc(C(F)(F)F)c1Cl | – | 39.5 µM (active)
CCCCc1nc2cccnc2n1Cc1ccc(-c2ccccc2-c2nnn[nH]2)cc1 | – | 50 µM (active)
C=CCCCCCCCCCCCC | inactive | –
CCCC[C@H]1CN(CC2CCOCC2)C(=O)OC12CCN(C1(C)CCN(C(=O)c3c(C)ncnc3C)CC1)CC2 | inactive | –
O=C(O)c1[nH]n(-c2ccc(S(=O)(=O)O)cc2)c(=O)c1N=Nc1ccc(S(=O)(=O)O)cc1 | inactive | –
COc1ccc(C(=O)Nc2nc3ccccc3c(NCc3ccccc3)c2C#N)cc1 | – | 23.5 µM (active)
CCCCCCC(C=O)=Cc1ccccc1 | – | 78.5 µM (active)
CC(=O)O | inactive | –
CCCCCCC(CCCCCCCCCCC(=O)OCC(COC(C)=O)OC(C)=O)OC(C)=O (stereo not given) | inactive | –
N[C@@H](Cc1c[nH]c2ccccc12)C(=O)O | – | 9.92 µM (active)
CC(=O)OCC(COC(C)=O)OC(C)=O | inactive | –
CCCCC(CC)CO (stereo not given) | inactive | –
O=[Si]=O | inactive | –
O=C(O)CC(O)(CC(=O)O)C(=O)O | inactive | –
CCCCC(CC)COC(=O)CCCCCCCC(=O)OCC(CC)CCCC (stereo not given) | inactive | –
CCCCCCCCCC[N+](C)(C)[O-] | inactive | –

Tested on: not listed separately
Experiment: ACEA_ER_AUC_viability: ACEA Biosciences xCELLigence Real-Time Cell Analysis on Estrogen Receptor Agonism for Viability (AID 2283782);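 further: hit means loss of impedance signal meaning reduced cell growth or viability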
How it was run: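 Continuous-exposure impedance cell analysis uses T-47D cells in charcoal-stripped serum, eight 1:4 dilutions topping at 100 uM final, biological duplicate. Area under the growth curve at 80 h is fitted against DMSO baseline.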

SMILES | outcome | AC50
O=C1CCCCC1 | inactive | –
CCC(C)N(C)C(=O)c1cc2ccccc2c(-c2ccccc2Cl)n1 (stereo not given) | inactive | –
CC1(C)C(=O)NC(=O)N1CO | inactive | –
CCCCCCCCCCCCCCCCO | inactive | –
Cc1cn([C@H]2C=C[C@@H](CO)O2)c(=O)[nH]c1=O | inactive | –
COc1ccc(OC(F)(F)F)cc1CN[C@H]1CCCN[C@H]1c1ccccc1 | – | 14.9 µM (active)
CC(=O)S[C@H](C(=O)N[C@H]1Cc2ccccc2[C@H]2CCC[C@@H](C(=O)O)N2C1=O)C(C)C | inactive | –
O=C(N[C@@H](c1ccccc1)[C@@H]1CCCCN1)c1cccc(C(F)(F)F)c1Cl | – | 15.3 µM (active)
COc1ccc(C(=O)Nc2nc3ccccc3c(NCc3ccccc3)c2C#N)cc1 | inactive | –
CN(C)CCCN1c2ccccc2Sc2ccc(Cl)cc21 | – | 13.1 µM (active)
CCCCCCC(C=O)=Cc1ccccc1 | – | 74.7 µM (active)
N[C@@H](Cc1c[nH]c2ccccc12)C(=O)O | inactive | –
CC(=O)OCC(COC(C)=O)OC(C)=O | inactive | –
O=C(O)CC(O)(CC(=O)O)C(=O)O | inactive | –

Tested on: not listed separately
Experiment: STM_H9_NormalizedViability: Cytotoxicity Assessment at 120 hours in the Stemina devTOX quickPredict H9 human embryonic stem cell (hESC)-based Assay (AID 2283784)
How it was run: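 CellTiter-Fluor RFU, background-subtracted, expressed relative to 0.1% DMSO neutral control by plate. Pluripotent H9 cells; treatment with daily re-dosing. Plates carried 1uM methotrexate (positive) and 5 nM methotrexate (negative) references.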

SMILES | outcome | AC50
CCC(C)N(C)C(=O)c1cc2ccccc2c(-c2ccccc2Cl)n1 (stereo not given) | inactive | –
CCCCCCCCCCCCCCCCO | inactive | –
CN(C)CCCN1c2ccccc2Sc2ccc(Cl)cc21 | – | 3.22 µM (active)
N[C@@H](Cc1c[nH]c2ccccc12)C(=O)O | inactive | –
CCCCCCCCCC[N+](C)(C)[O-] | inactive | –

Target: AR (gene 367) (UniProt P10275)
Experiment: ACEA_AR_antagonist_80hr: ACEA Biosciences xCELLigence Real-Time Cell Analysis on Androgen Receptor Antagonism for Proliferation (AID 2283787);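 further: hits lower the impedance growth signal relative to DMSO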
How it was run: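 Using 22Rv1 cells held in assay medium, we dosed compounds (100 uM maximum final, 1:4 serial, eight points, 0.5% DMSO at top) and recorded cell-electrode impedance; the 80 hr timepoint was analyzed against DMSO.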

Chain of AR (gene 367) (P10275 whole entry, looked up): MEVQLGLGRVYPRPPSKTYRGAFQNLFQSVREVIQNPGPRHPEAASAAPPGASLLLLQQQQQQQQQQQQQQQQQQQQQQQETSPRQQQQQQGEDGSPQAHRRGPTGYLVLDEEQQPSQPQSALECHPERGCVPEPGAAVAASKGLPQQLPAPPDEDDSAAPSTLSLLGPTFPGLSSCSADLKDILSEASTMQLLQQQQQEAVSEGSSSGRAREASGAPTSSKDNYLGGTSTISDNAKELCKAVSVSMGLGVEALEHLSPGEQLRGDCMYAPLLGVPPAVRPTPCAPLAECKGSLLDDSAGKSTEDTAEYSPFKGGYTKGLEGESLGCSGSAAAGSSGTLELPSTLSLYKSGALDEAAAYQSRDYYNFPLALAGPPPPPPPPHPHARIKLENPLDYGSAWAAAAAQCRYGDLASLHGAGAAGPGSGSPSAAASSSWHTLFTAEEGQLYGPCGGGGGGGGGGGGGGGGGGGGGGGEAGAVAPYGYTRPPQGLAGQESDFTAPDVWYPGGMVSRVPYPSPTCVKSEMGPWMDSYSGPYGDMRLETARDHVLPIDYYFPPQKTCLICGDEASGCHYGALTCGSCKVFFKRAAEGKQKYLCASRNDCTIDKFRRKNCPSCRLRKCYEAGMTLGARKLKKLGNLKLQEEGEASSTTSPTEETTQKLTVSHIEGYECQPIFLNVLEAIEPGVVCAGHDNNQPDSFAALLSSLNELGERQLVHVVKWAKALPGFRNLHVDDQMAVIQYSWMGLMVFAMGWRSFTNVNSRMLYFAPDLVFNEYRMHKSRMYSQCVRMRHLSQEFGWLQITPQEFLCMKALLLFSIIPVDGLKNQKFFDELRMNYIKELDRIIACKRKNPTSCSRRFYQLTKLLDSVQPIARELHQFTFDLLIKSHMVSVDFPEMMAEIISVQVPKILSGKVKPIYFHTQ

SMILES | outcome | AC50
O=C1CCCCC1 | inactive | –
CCC(C)N(C)C(=O)c1cc2ccccc2c(-c2ccccc2Cl)n1 (stereo not given) | – | 46.4 µM (active)
NCCOCCOCCN | inactive | –
CCCCCCCCCC[N+](C)(C)[O-] | inactive | –
